According to the supplement of paper PMC11150407:
About 180 (8.6%) of roughly 2,100 compounds showed an effect of 50% or more. The sample holds strong results, similar compounds and a random draw of the others, so the mix is not that of the screen.

Each molecule was assayed on MOLM1 and UCSD/AML1 (averaged) (assay: cell viability relative to DMSO control (POC); higher = less growth inhibition). Conditions: 1 µM; 72 h.
Procedure: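 Primary viability screen in the 3q26 EVI1-high AML cell lines MOLM1 and UCSD/AML1 (1.5e3 cells/well, 384-well), compounds at 1 uM for 72 h. ATP CellTiter-Glo read-out given as percent of viable cells over DMSO control (POC), averaged over duplicates. DMSO was the negative control and 5 uM etoposide the positive control. This mapping covers the MicroSource Spectrum and Selleck anticancer libraries (drug names).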

SMILES	cell viability [%]
O=c1c(O)c(-c2ccccc2)oc2cccc(O)c12	93.1
CCC(CCC(C)C1CCC2C3CCC4CC(O)CCC4(C)C3CCC12C)C(C)C (stereo not given)	89.6
C=C1C(N)CC2CC1C2(C)C (stereo not drawn) [3-AMINO-beta-PINENE]	96.3
CC(C)[C@@H]1CC[C@@H](C)CC1=O	102
CC(=O)O[C@@]12CO[C@@H]1C[C@H](O)[C@@]1(C)C(=O)[C@H](O)C3=C(C)[C@@H](OC(=O)[C@H](O)[C@@H](NC(=O)OC(C)(C)C)c4ccccc4)C[C@@](O)([C@@H](OC(=O)c4ccccc4)[C@H]21)C3(C)C [Docetaxel (Taxotere)]	14.7
CC(=O)O[C@H]1C(=O)[C@@]2(C)[C@H]([C@H](OC(=O)c3ccccc3)[C@]3(O)C[C@H](OC(=O)[C@H](O)[C@@H](NC(=O)c4ccccc4)c4ccccc4)C(C)=C1C3(C)C)[C@]1(OC(C)=O)CO[C@@H]1C[C@@H]2O	11.7
CC(=O)O[C@H]1C(=O)[C@@]2(C)[C@H]([C@H](OC(=O)c3ccccc3)[C@]3(O)C[C@H](OC(=O)[C@H](O)[C@@H](NC(=O)c4ccccc4)c4ccccc4)C(C)=C1C3(C)C)[C@]1(OC(C)=O)CO[C@@H]1C[C@@H]2O [Paclitaxel (Taxol)]	12.3
COc1nc(C)cnc1NS(=O)(=O)c1cccnc1-c1ccc(-c2nnco2)cc1 [Zibotentan (ZD4054)]	71.2
Nc1nccc(Oc2ccc(NC(=O)c3c[nH]cc(-c4ccc(F)cc4)c3=O)cc2F)c1Cl	83.2
O=C1c2ccccc2C(=O)c2c(O)c(O)cc(O)c21	83.8
O=c1c(O)c(-c2ccccc2)oc2cc(O)ccc12	107
CC1(C)CC[C@]2(C(=O)O)CC[C@]3(C)C(=CC[C@@H]4[C@@]5(C)CC[C@H](O)[C@@](C)(CO)[C@@H]5CC[C@]43C)[C@@H]2C1	89.4
COc1ccc(C(C)=O)c(OC)c1	91.5
COC(=O)c1c(C)cc(OC(=O)c2c(C)cc(O)c(C=O)c2O)c(C)c1O	100
O=C(NCCCNc1nc(Nc2cccc(NC(=O)N3CCCC3)c2)ncc1I)c1cccs1	47.6
C#CC1(O)CC[C@H]2[C@@H]3CCC4=CC(=O)CC[C@@H]4[C@H]3CC[C@@]21CC (mixture of isomers)	69.3
C[C@@H]1CC[C@H]2C(C)(C)[C@H]3C[C@@]12CC[C@@]3(C)O	105
COc1cc2ccc(=O)oc2c(OC)c1OC	110
CCCCCCCCCCCCCCC(C(=O)O)C(O)(CC(=O)OC)C(=O)O (stereo not given)	87.8
CN1CCN(c2ccc3nc(-c4c(N)c5c(F)cccc5[nH]c4=O)[nH]c3c2)CC1 [Dovitinib (TKI-258)]	26.7
